Where “and” joins values, the source holds several entries; their conditions need not be identical. Equal values may be shown once. Compounds without any hit were thinned out: in the full panel of roughly 83,000, 20% have a hit.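 The endpoint reported here, percent growth, reads 100 for growth as untreated, 0 for no net growth and -100 for all cells dead.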 Calls of active or inactive are those of the source.

The first assay has as its system HCT-116 colon. The experiment in a line: NCI-60 one-dose screen, 48 h (100 = growth as untreated, 0 = no growth, -100 = all killed). As to conditions: 1 µM. Here is the method: Growth inhibition of the HCT-116 human tumor cell line is measured as a screen for anti-cancer activity. Cells are grown in 96 well plates and exposed to the test compound for 48 hours. Compounds are tested at a single concentration, which is 10^-5 M for most compounds. The reported endpoint is percent growth (GI% or GIPRCNT), where numbers from 0 - 100% represent growth inhibition, and numbers from -100% - 0 represent cell death. For example, a value of 40 represents 60% growth inhibition. A value of 0 means no net growth occurred over the course of the experiment. A value of -40 indicates 40% of cells at the beginning of the experiment died by the end of the experiment. A value of -100 means all cells are dead at the end of the experiment.
NCI-60 Human Tumor Cell Lines Screen was performed using the standard one-dose NCI protocol, which is described in more detail at https://dtp.cancer.gov/discovery_development/nci-60/default.htm.
Compounds with GIPRCNT values below 10 were considered active. Activity score was based on GIPRCNT using the following formula: […]
Score is 0 for GIPRCNT values of 100 or above, 50 for GIPRCNT values of 0, and 100 for GIPRCNT values of -100.
On to `CNC(=O)c1cc(Oc2ccc(CC(=O)Nc3cc(C(C)(C)C)nn3C)cc2)ccn1`, for which the growth is 65% (inactive).

The assay is the same for the next values; noted with them: 10 µM.
Take `Cc1[nH]c(-c2nc3ccccc3[nH]2)c(C)c1C(=O)NC(C)C1CCCCC1` (stereo not given): the growth was 85.5% (inactive).

As to `CNC(=O)c1cc(Oc2ccc(CC(=O)Nc3cc(C(C)(C)C)nn3C)cc2)ccn1`, the growth was 33.9% (inactive).

The same assay, now with this note: 10 µM unless noted.
For `CN(C)CCCNC1=C(Cl)C(=O)c2ccccc2C1=O`, the growth was 47.2% (inactive) and 4.88% (active). Turning to `CCN(CC)CCOc1ccc(/C=N/Nc2nc3c([nH]2)c(=O)n(C)c(=O)n3C)cc1`, the growth was 98.3% (inactive) and 103% (inactive). Same read-out and setting: then `Cn1cnc([N+](=O)[O-])c1Sc1ncnc2nc[nH]c12`, with 50% (inactive) and 60.1% (inactive). In the case of `Cc1cc(-c2ccc(NS(=O)(=O)c3ccccc3)c(C)c2)ccc1NS(=O)(=O)c1ccccc1`, the growth is 70.7% (inactive) and 101% (inactive). Same read-out and setting: then `Nc1nc2ncc(CNc3ccc(C(=O)N[C@@H](CCc4nn[nH]n4)C(=O)O)cc3)nc2c(=O)[nH]1`, with 94.1% (inactive) and 98.9% (inactive). Same read-out and setting: then `CN(C)CCCN1c2ccccc2Sc2ccc(Cl)cc21`, with 28.1% (inactive) and 110% (inactive) and 59.2% (inactive); and `CCOC(=O)Nc1ccc2c(c1)/C(=N\NC(N)=S)c1ccccc1-2`, with 53.5% (inactive) and 71.4% (inactive); and `COC(=O)c1nc(N)nc(C(=O)OC)c1C(=O)c1ccc(OC)cc1`, with 108% (inactive) and 38.1% (inactive). On to `CN(C)c1ccc2nc3ccc(N)cc3[n+](-c3ccccc3)c2c1`, for which the growth was 9.48% (active) and 5.93% (active).

`COc1ccc2c(=O)cc(-c3ccccc3)[nH]c2c1`: the growth is 16.7% (inactive) and 8.27% (active). Still for that read-out and setting: to `CNC(=O)c1cc(Oc2ccc(NC(=O)Nc3ccc(Cl)c(C(F)(F)F)c3)cc2)ccn1` belongs 0.741% (active) and 9.24% (active); to `O=S(=O)(Nc1ccccc1)C1CCCCC1`, 99.6% (inactive) and 107% (inactive). The same measure, in the same setting: then `Nc1ccccc1Nc1ccccc1`, with 86.6% (inactive) and 88.8% (inactive); and `CC(C)Oc1ccc2cc(-c3nn(CC4CCNCC4)c4ncnc(N)c34)ccc2c1`, with 50.4% (inactive) and 9.14% (active); and `CCN(CC)CCOc1ccc2c(c1)C(=O)c1cc(OCCN(CC)CC)ccc1-2`, with 44.2% (inactive) and 13.2% (inactive). Same read-out and setting: then `c1ccc2cc(C[n+]3ccn(Cc4ccc5ccccc5n4)c3)ccc2c1`, with 2.66% (active); and `Cc1ccc(S(=O)(=O)Nc2ccc3cc([N+](=O)[O-])ccc3c2[N+](=O)[O-])cc1`, with 83.8% (inactive) and 80.7% (inactive). Turning to `CC(=O)Oc1cc(C(=O)O)cc(OC(C)=O)c1OC(C)=O`, the growth is 100% (inactive) and 90.3% (inactive). The same measure, in the same setting: then `Cc1ncsc1CCO`, with 112% (inactive) and 102% (inactive); and `CC1=C(/C=C/C(C)=C/C=C/C(C)=C/C(=O)O)C(C)(C)CCC1`, with 83% (inactive) and 98.7% (inactive) and 89.6% (inactive); and `COc1ccccc1C(C)=O`, with 107% (inactive) and 102% (inactive). Regarding `O=Nc1ccc(O)cc1`, the growth was 103% (inactive) and 78.3% (inactive).

As for `N#C/C(=C/c1c(O)ccc2ccccc12)C(N)=O`, the growth is 101% (inactive). Still for that read-out and setting: then `CCOC(=O)C(CNc1ccccc1)C(=O)OCC`, with 104% (inactive). Same read-out and setting: then `S=C(S)N1CCCC1`, with 89.7% (inactive) and 86.2% (inactive); and `Cc1cc(O)c(C(C)C)cc1N`, with 87.2% (inactive) and 104% (inactive); and `OC(CSc1ccccc1)CN1CCN(c2cccc(Cl)c2)CC1` (stereo not given), with 93.3% (inactive) and 97.5% (inactive). Still for that read-out and setting: then `Cc1cccc(/C=C\C(=O)c2ccccc2)c1`, with 56.9% (inactive); and `CC(O)(CC(=O)CC(=O)c1ccccc1)c1ccccc1` (stereo not given), with 92.3% (inactive) and 92.6% (inactive); and `O=C(/C=C\c1ccnc2ccccc12)c1ccc([N+](=O)[O-])cc1`, with 0.905% (active) and -94% (active). For `Cc1ccc2nc3c(nc2c1)-c1cccc2cccc-3c12`, the growth is 89.4% (inactive). On the same count and under the same terms, to `CCOc1ccc2c(S(=O)(=O)O)cccc2c1[N+](=O)[O-]` belongs 101% (inactive); to `O=C(O)C1(C(=O)O)CCC1.[NH2-].[NH2-].[Pt+2]`, 107% (inactive) and 108% (inactive).

In the case of `O=C(O)C1C2C=CC(C2)C1C(=O)O` (stereo not given), the growth is 104% (inactive) and 17.3% (inactive) and 112% (inactive). Still for that read-out and setting: to `O=C(CCc1ccc(O)cc1)N/N=C/c1cc(Br)ccc1O` belongs 46.7% (inactive).

The same assay, now with this note: 30 µM.
For the compound `CNC(=O)c1cc(Oc2ccc(CC(=O)Nc3cc(C(C)(C)C)nn3C)cc2)ccn1`, the growth is 47.4% (inactive).

The assay is the same for the next values; noted with them: 100 µM.
As to `Cc1[nH]c(-c2nc3ccccc3[nH]2)c(C)c1C(=O)NC(C)C1CCCCC1` (stereo not given), the growth was -76.8% (active).

These data come from PubChem BioAssay (NCI).
